According to PubChem BioAssay (EPA / NIEHS):
Where “and” joins values, the source holds several entries; their conditions need not be identical. Identical values can stand only once. Calls of active or inactive are those of the source. Rule for the calls: active = hit-call score of the fitted dose curve at least 0.9, where 1 is the maximum; inactive = score below 0.9.

Test: CCTE_Mundy_HCI_hNP1_Casp3_7: CCTE's Caspase-Glo 3/7 Assay in human neuroprogenitor cells for Apoptosis, Mundy Lab (AID 2284240)
Description: CCTE_Mundy_HCI_hNP1_Casp3_7 is a multiplexed, cell-based-readout assay that uses neural stem cells derived from a neuroepithelial cell lineage of WA09 embryonic cells with measurements taken at […] after chemical dosing in a microplate: 96-well plate.CCTE_Mundy_HCI_hNP1_Casp3_7 is one component of the CCTE_Mundy_HCI_hNP1_Casp3_7 assay. It measures apoptosis related to caspase activation using Luminescent Reporter.Data from the assay component CCTE_Mundy_HCI_hNP1_Casp3_7 was analyzed at the endpoint CCTE_Mundy_HCI_hNP1_Casp3_7_gain in the positive analysis fitting direction relative to DMSO as the negative control and baseline of activity. Using a type of viability reporter, gain -of-signal activity can be used to understand viability effects.
Human neural progenitor cells (hNP1) were obtained as cryopreserved cells from ArunA Biomedical, Athens Georgia. Cells are plated on pre-coated poly-L-ornithine/laminin clear bottom and opaque 96 well plates (day 0). Plates are placed in a 37 °C, 5% CO2 incubator for 40 to 44 hours at which time plates are removed from the incubator and 10 uL of a freshly made chemical solution is added to each well. Apoptosis was measured based on detection of activated caspase-3/7 using the Caspase-Glo 3/7 assay kit (Promega). Twenty-four hours after chemical treatment, 50ul of Caspase-Glo 3/7 assay buffer was added to each well and the plate incubated for 30min at room temperature. Luminescence was then recorded in each well using a FLUOstar Optima plate reader.

Row | SMILES | outcome | AC50
1 | NC(=O)N1c2ccccc2C=Cc2ccccc21 | inactive | –
2 | O=C(Cl)C(F)(F)C(F)(F)C(F)(F)C(=O)Cl | inactive | –
3 | C[C@]12C=CC(=O)C=C1CC[C@H]1[C@@H]3C[C@@H](O)[C@](O)(C(=O)CO)[C@@]3(C)C[C@H](O)[C@@]12F | – | 23 µM (active)
4 | FC(F)=C(F)C(F)(F)C(F)(F)C(F)(F)C(F)(F)C(F)(F)C(F)(F)F | inactive | –
5 | NNC(=O)c1ccncc1 | inactive | –
6 | Nc1ccn([C@@H]2O[C@H](CO)[C@@H](O)[C@@H]2O)c(=O)n1 | – | 29 nM (active) and 290 nM (active)
7 | Cn1cc[nH]c1=S | inactive | –
8 | OC(Cn1cncn1)(Cn1cncn1)c1ccc(F)cc1F | inactive | –
9 | c1ccc2cc3ccccc3cc2c1 | inactive | –
10 | CCCC(CCC)C(=O)O | – | 1500 µM (active)
11 | COc1cc2c(c(OC)c1OC)-c1ccc(OC)c(=O)cc1[C@@H](NC(C)=O)CC2 | – | 0.0228 µM (active)
12 | FC(F)(F)C(F)(F)C(F)(F)C(F)(F)C(F)(F)C(F)(F)I | inactive | –
13 | OC(O)(C(F)C(O)(O)C(F)(F)F)C(F)(F)F | – | 13.4 µM (active)
